In PubChem BioAssay (NCI) one finds growth inhibition data, which are given here for ten compounds.

Compounds without any hit were thinned out: in the full panel of roughly 79,000, 15% have a hit. Unmarked numbers belong to inactive results. Active and inactive are the calls of the source. Cut-off read from the data, not from the text of the source: active = growth inhibition above about 70%; inactive = the rest.

The nature of assay [1]: NCI Yeast Anticancer Drug Screen. Data for the rad50 strain (AID 155).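 Note: 0% = growth of vehicle-only cultures of the same strain.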 The following applies: S. cerevisiae rad50 strain growth inhibition, stronger effect = higher value. The method in brief:
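A DNA repair-deficient yeast mutant serves as the test organism; compound-induced growth inhibition is calculated against vehicle-treated cells.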

Assay [2] can be described thus: NCI Yeast Anticancer Drug Screen. Data for the mec2-1 strain (AID 157). The following applies: S. cerevisiae mec2-1 strain, stronger effect = higher value. The method in brief: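 Readout is yeast growth inhibition, normalised to vehicle-treated controls, in the mec2-1 strain exposed to compound.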
Assay [3] in a line: NCI Yeast Anticancer Drug Screen. Data for the sgs1 mgt1 strain (AID 161).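 Note: 0% = growth of cultures given vehicle only.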 The settings on record: S. cerevisiae sgs1 mgt1 strain, stronger effect = higher value. The method in brief:
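Compounds are added to genetically altered yeast, and growth is compared with cultures given vehicle alone to give percent inhibition.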

Assay [4] is described as follows: NCI Yeast Anticancer Drug Screen. Data for the cln2 rad14 strain (AID 165).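 Note: 0% = growth equal to vehicle treated cultures.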 The following applies: S. cerevisiae cln2 rad14 strain, stronger effect = higher value. The method in brief:
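Relative to vehicle controls, growth inhibition of compound-treated cln2 rad14 yeast was recorded.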

A short description of assay [5]: NCI Yeast Anticancer Drug Screen. Data for the bub3 strain (AID 167). The following applies: S. cerevisiae bub3 mutant strain, stronger effect = higher value. The method, boiled down: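 Inhibition values come from growth of compound-treated mutant yeast normalised to vehicle-treated controls.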
Assay [6] can be described thus: NCI Yeast Anticancer Drug Screen. Data for the mlh1 rad18 strain (AID 175). The settings on record: S. cerevisiae mlh1 rad18 strain growth inhibition, stronger effect = higher value. The method, boiled down:
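Test agents were incubated with a yeast strain of defined genotype (DNA damage repair defect). Inhibition of growth was derived by comparison with vehicle-exposed cultures.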

The mark [7] stands for this setting: at 5.0 µM (retest, dose inferred, filed as 0.5).
The mark [8] stands for this setting: at 50.0 µM (retest, dose inferred, filed as 5.0).

`Cc1ccc(C(O)CCN2CCOCC2)c(C)c1` (stereo not given): the growth inhibition in assay [1] (setting [7]) is 26%; in assay [1] (setting [8]) it was 69%; in assay [1] (at 50.0 µM), 81.5% (active); in assay [2] (setting [7]), 30%; in assay [2] (setting [8]), 61%; in assay [2] (at 50.0 µM), 45.1%. Further, the growth inhibition was 44% in assay [3] (setting [7]); 68% in assay [3] (setting [8]); 78% (active) in assay [3] (at 50.0 µM); 44% in assay [4] (setting [7]); 71% (active) in assay [4] (setting [8]); 57.2% in assay [4] (at 50.0 µM). In addition, the growth inhibition was 43% in assay [5] (setting [7]); 82% (active) in assay [5] (setting [8]); 70% in assay [5] (at 50.0 µM); 23% in assay [6] (setting [7]); 65% in assay [6] (setting [8]); 69.2% in assay [6] (at 50.0 µM).
With `O=C(Nc1cccc(C(F)(F)F)c1)C(Cl)=C(Cl)Cl`, the growth inhibition in assay [1] (setting [7]) is 12%; in assay [1] (setting [8]), 99% (active); in assay [1] (at 50.0 µM) it was 98.5% (active); in assay [2] (setting [7]), -1%; in assay [2] (setting [8]), 98% (active); in assay [2] (at 50.0 µM), 98.8% (active). Also, the growth inhibition in assay [3] (setting [7]) is 0%; in assay [3] (setting [8]), 98% (active); in assay [3] (at 50.0 µM), 98.5% (active); in assay [4] (setting [7]) it was -8%; in assay [4] (setting [8]), 99% (active); in assay [4] (at 50.0 µM) it was 97.8% (active). Besides, the growth inhibition in assay [5] (setting [7]) was 0%; in assay [5] (setting [8]) it was 98% (active); in assay [5] (at 50.0 µM), 98.5% (active); in assay [6] (setting [7]), -2%; in assay [6] (setting [8]), 99% (active); in assay [6] (at 50.0 µM), 98.7% (active).
For the compound `N#C/C(=C\c1cc(Cl)cc(Cl)c1O)C(/C(C#N)=C/c1cc(Cl)cc(Cl)c1O)c1ccc2c(c1)OCO2` (stereo not given), the growth inhibition was 64% in assay [1] (setting [7]); 98% (active) in assay [1] (setting [8]); 90.8% (active) in assay [1] (at 50.0 µM); 48% in assay [2] (setting [7]); 99% (active) in assay [2] (setting [8]); 93.5% (active) in assay [2] (at 50.0 µM). For the same compound, the growth inhibition in assay [3] (setting [7]) is 75% (active); in assay [3] (setting [8]), 100% (active); in assay [3] (at 50.0 µM) it was 93.2% (active); in assay [4] (setting [7]) it was 44%; in assay [4] (setting [8]), 97% (active); in assay [4] (at 50.0 µM) it was 91.8% (active). For the same compound, the growth inhibition in assay [5] (setting [7]) was 74% (active); in assay [5] (setting [8]) it was 99% (active); in assay [5] (at 50.0 µM) it was 92.1% (active); in assay [6] (setting [7]), 80% (active); in assay [6] (setting [8]), 99% (active); in assay [6] (at 50.0 µM), 90.8% (active).
In the case of `CCCC(C)NCCCCCNc1cc(OC)cc2cccnc12` (stereo not given), the growth inhibition is 3% in assay [1] (setting [7]); 60% in assay [1] (setting [8]); 78.8% (active) in assay [1] (at 50.0 µM); 2% in assay [2] (setting [7]); 22% in assay [2] (setting [8]); 48.5% in assay [2] (at 50.0 µM). Besides, the growth inhibition in assay [3] (setting [7]) is 25%; in assay [3] (setting [8]), 62%; in assay [3] (at 50.0 µM) it was 71.6% (active); in assay [4] (setting [7]), 14%; in assay [4] (setting [8]) it was 40%; in assay [4] (at 50.0 µM) it was 42%. The growth inhibition is 19% in assay [5] (setting [7]); 61% in assay [5] (setting [8]); 82.2% (active) in assay [5] (at 50.0 µM); -19% in assay [6] (setting [7]); 11% in assay [6] (setting [8]); 76.5% (active) in assay [6] (at 50.0 µM).
Consider `O=C(NC(Cc1ccccc1)C(=O)O)c1ccncc1` (stereo not given), for which the growth inhibition in assay [1] (setting [7]) was -2%; in assay [1] (setting [8]), -12%; in assay [1] (at 50.0 µM), 61.6%; in assay [2] (setting [7]) it was -1%; in assay [2] (setting [8]) it was -7%; in assay [2] (at 50.0 µM), 28.9%. Further, the growth inhibition in assay [3] (setting [7]) was 0%; in assay [3] (setting [8]) it was -5%; in assay [3] (at 50.0 µM), 63.2%; in assay [4] (setting [7]), -1%; in assay [4] (setting [8]) it was -11%; in assay [4] (at 50.0 µM), 57.2%. Besides, the growth inhibition is -1% in assay [5] (setting [7]); -2% in assay [5] (setting [8]); 44.1% in assay [5] (at 50.0 µM); -1% in assay [6] (setting [7]); -6% in assay [6] (setting [8]); 46.1% in assay [6] (at 50.0 µM).
As to `Cc1cc(Sc2ccccc2)c2c(C)ccc(C(C)C)cc1-2`, the growth inhibition was 0% in assay [1] (setting [7]); -7% in assay [1] (setting [8]); -13.8% in assay [1] (at 50.0 µM); -8% in assay [2] (setting [7]); -12% in assay [2] (setting [8]); 61.4% in assay [2] (at 50.0 µM). Moreover, the growth inhibition in assay [3] (setting [7]) is 1%; in assay [3] (setting [8]), 6%; in assay [3] (at 50.0 µM) it was -0.65%; in assay [4] (setting [7]), -16%; in assay [4] (setting [8]), -9%; in assay [4] (at 50.0 µM) it was 78.2% (active). The growth inhibition in assay [5] (setting [7]) was -5%; in assay [5] (setting [8]), -10%; in assay [5] (at 50.0 µM), 21.4%; in assay [6] (setting [7]), -2%; in assay [6] (setting [8]), -3%; in assay [6] (at 50.0 µM), 58%.
With `COC(=O)/C=C1/OC(c2ccccc2)=CC1=O`, the growth inhibition in assay [1] (setting [7]) is 31%; in assay [1] (setting [8]), 31%; in assay [1] (at 50.0 µM), 87.5% (active); in assay [2] (setting [7]), 8%; in assay [2] (setting [8]) it was 8%; in assay [2] (at 50.0 µM) it was 91.7% (active). Also, the growth inhibition is 22% in assay [3] (setting [7]); 22% in assay [3] (setting [8]); 57% in assay [3] (at 50.0 µM); -2% in assay [4] (setting [7]); -2% in assay [4] (setting [8]); 70.3% (active) in assay [4] (at 50.0 µM). In addition, the growth inhibition in assay [5] (setting [7]) is 0%; in assay [5] (setting [8]), 0%; in assay [5] (at 50.0 µM), 85.8% (active); in assay [6] (setting [7]), 9%; in assay [6] (setting [8]), 9%; in assay [6] (at 50.0 µM), 86.2% (active).
With `CCOc1ccc2c(c1)[n+]([O-])c(S(=O)(=O)c1ccc(C)cc1)c(N)[n+]2[O-]`, the growth inhibition in assay [1] (setting [7]) is -5%; in assay [1] (setting [8]), 63%; in assay [1] (at 50.0 µM), 91.2% (active); in assay [2] (setting [7]) it was 18%; in assay [2] (setting [8]), 77% (active); in assay [2] (at 50.0 µM), 48.3%. Also, the growth inhibition in assay [3] (setting [7]) is 30%; in assay [3] (setting [8]) it was 88% (active); in assay [3] (at 50.0 µM), 90.8% (active); in assay [4] (setting [7]) it was 13%; in assay [4] (setting [8]), 55%; in assay [4] (at 50.0 µM) it was 90.3% (active). Also, the growth inhibition is 37% in assay [5] (setting [7]); 97% (active) in assay [5] (setting [8]); 93.3% (active) in assay [5] (at 50.0 µM); 20% in assay [6] (setting [7]); 85% (active) in assay [6] (setting [8]); 94.2% (active) in assay [6] (at 50.0 µM).
As for `O=C1c2cccc(O)c2C(=O)c2c(O)cc(CO)cc21`, the growth inhibition was 58% in assay [1] (setting [7]); 92% (active) in assay [1] (setting [8]); 87% (active) in assay [1] (at 50.0 µM); 52% in assay [2] (setting [7]); 94% (active) in assay [2] (setting [8]); 90.3% (active) in assay [2] (at 50.0 µM). The growth inhibition in assay [3] (setting [7]) was 61%; in assay [3] (setting [8]) it was 93% (active); in assay [3] (at 50.0 µM) it was 90.5% (active); in assay [4] (setting [7]), 23%; in assay [4] (setting [8]) it was 81% (active); in assay [4] (at 50.0 µM), 88% (active). Moreover, the growth inhibition was 54% in assay [5] (setting [7]); 91% (active) in assay [5] (setting [8]); 89.4% (active) in assay [5] (at 50.0 µM); 82% (active) in assay [6] (setting [7]); 97% (active) in assay [6] (setting [8]); 90.8% (active) in assay [6] (at 50.0 µM).
Consider `Cc1noc(NS(=O)(=O)c2ccc(N=Nc3cc(N=Nc4ccc(S(=O)(=O)Nc5onc(C)c5C)cc4)c4c(NC(=O)C(Cl)Cl)cccc4c3O)cc2)c1C` (tested in a mixture with another compound), for which the growth inhibition was 96% (active) in assay [1] (setting [7]); 61% in assay [1] (setting [8]); 73% (active) in assay [1] (at 50.0 µM); 97% (active) in assay [2] (setting [7]); 57% in assay [2] (setting [8]); 74.5% (active) in assay [2] (at 50.0 µM). Besides, the growth inhibition in assay [3] (setting [7]) was 95% (active); in assay [3] (setting [8]), 63%; in assay [3] (at 50.0 µM), 75% (active); in assay [4] (setting [7]), 96% (active); in assay [4] (setting [8]), 65%; in assay [4] (at 50.0 µM) it was 63.4%. The growth inhibition was 95% (active) in assay [5] (setting [7]); 56% in assay [5] (setting [8]); 49.1% in assay [5] (at 50.0 µM); 88% (active) in assay [6] (setting [7]); 43% in assay [6] (setting [8]); 59.2% in assay [6] (at 50.0 µM).
